ATXN viability – viability counter-screen for ATXN expression inhibitors; AID 651635; actives 0.49% (n = 400,000); Potency, µM (highest dose often 56.7 µM), most hits filed as cytotoxic; S2 cells (HEK-293 line with an ATXN2-luciferase reporter) viability, CellTiter-Fluor protease fluorescence, 24 h; further: nearly all actives have a fitted effect of over 40% in size
TDP1 cell noCPT – qHTS for Inhibitors of human tyrosyl-DNA phosphodiesterase 1 (TDP1): qHTS in cells in absence of CPT; DT40 Tdp1-/- hTDP1 cells, no CPT, ATP luminescence, 48 h; Potency, µM (titrated, usually from 46.2 µM), hits mostly inhibitors; actives 15% (n = 420,000); AID 686978, 2013; further: nearly all actives have a fitted effect of over 55% in size
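Stably hTDP1-transfected Tdp1-null chicken DT40 cells were treated with library compounds minus camptothecin and grown for at least 48 hr at 37 °C, after which cellular ATP was quantified by luminescence.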
HepG2 viability – HepG2 cytotoxicity, counter-screen for TGF-b inhibitors; HepG2 CAGA-GFP viability, ATP luminescence, 18 h; Potency, µM (series often up to 46.1 µM), actives largely listed as cytotoxic; actives 0.76% (n = 410,000)
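CellTiter-Glo luminescence gave cytotoxicity after 18 hours at 37 degrees C. The cells were HepG2 CAGA-GFP in 1% FBS DMEM, stimulated with 500 pg/mL TGF-beta after compound addition. %Activity was normalised to no-cell wells (complete cell-killing) and DMSO (no toxicity), and curves were fitted and classified.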
ATXN2 expr inh – reduces ATXN2 reporter expression in HEK-293 cells; HEK-293 ATXN2-luciferase reporter, luminescence, 24 h; Potency, µM (doses to about 57 µM), hits mostly inhibitors; actives 0.72% (n = 360,000); AID 1745845; further: nearly all actives have a fitted effect of over 55% in size
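ATXN2-luciferase reporter cells (luciferase flanked by upstream and downstream ATXN2 gene portions) were treated 24 h at 37 °C with compounds at up to 57 uM. SteadyGlo luminescence gave expression; GF-AFC fluorescence gave viability.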
TDP1 cell CPT – growth inhibition of DT40 Tdp1-/-;hTDP1 cells with camptothecin (screen for TDP1 inhibitors) | chicken DT40 Tdp1-/-;hTDP1 cells + 20 nM CPT, ATP luminescence, 48 h | actives 12% (n = 420,000) | Potency, µM (series often up to 46.2 µM), most hits filed as inhibitors; further: nearly all actives have a fitted effect of over 55% in size
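Cell growth measured by CellTiter-Glo luminescence after a minimum 48 h, 37 C compound exposure with 20 nM CPT in Tdp1-knockout DT40 cells stably expressing hTDP1, seeded 400/well; qHTS titration format.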
TGFb SMAD3 inh – blocks TGF-b signaling; AID 588855; actives 1.2% (n = 410,000); Potency, µM (series often up to 46.1 µM), most hits filed as inhibitors; HepG2 CAGA-GFP TGF-b/SMAD3 reporter, GFP fluorescence, 18 h; TGF-beta stimulated, 500 pg/mL final; further: nearly all actives have a fitted effect of over 65% in size
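Smad-responsive CAGA-GFP expression was quantified in HEPG2 cells exposed to compounds and 500 pg/mL final TGF-beta for 18 h at 37 degrees C; unstimulated wells defined full inhibition.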
Numbers stand for hits; ! = repeats disagree. An excerpt weighted towards active compounds, which were near 17% of everything screened. The call rests on the fitted dose curve; in most records, active means well fitted curve in the direction sought with a large enough effect; inconclusive means small, poorly fitted or top-dose-only effect, or another doubt; inactive means no such curve, though single readings can be large; an effect the other way counts as inactive or inconclusive.

For C=Cc1ncc(OC)c2c1[nH]c1ccccc12 the results were TDP1 cell noCPT 3.7µM, HepG2 viability 13µM, ATXN2 expr inh inconclusive, TDP1 cell CPT 3.7µM and TGFb SMAD3 inh 20µM.
Cc1nc2c3cc(F)ccc3n(Cc3ccc(F)cc3)c2s1 was read as ATXN viability inactive, TDP1 cell noCPT 8.2µM, HepG2 viability inactive, ATXN2 expr inh inactive, TDP1 cell CPT inconclusive and TGFb SMAD3 inh inactive.
Screening C=CCN(c1ccccc1OC)S(=O)(=O)c1cccc(C(=O)NCC(c2ccc(OC)cc2)N2CCCC2)c1 (stereo unspecified) returned ATXN viability inconclusive, TDP1 cell noCPT 7.3µM, HepG2 viability inactive, ATXN2 expr inh inconclusive, TDP1 cell CPT 3.7µM and TGFb SMAD3 inh inactive.
Cc1ccc(-c2nnc(SCC(=O)NCc3ccccc3)o2)cc1 was read as ATXN viability inactive, TDP1 cell noCPT inconclusive, HepG2 viability inactive, ATXN2 expr inh inactive, TDP1 cell CPT inconclusive and TGFb SMAD3 inh inactive.
Cc1cc(C(=O)OCC(=O)NC2CCCC2)c2ccccc2n1 was read as ATXN viability inactive, TDP1 cell noCPT inactive, HepG2 viability inactive, ATXN2 expr inh inactive, TDP1 cell CPT inactive and TGFb SMAD3 inh inactive.
CC(C)C[C@H](NC(=O)C1CCN(S(=O)(=O)c2ccccc2)CC1)C(=O)NCc1cccnc1 was read as ATXN viability inactive, TDP1 cell noCPT inactive, HepG2 viability inactive, ATXN2 expr inh inactive, TDP1 cell CPT inactive and TGFb SMAD3 inh inactive.
For COc1ccc(NC(=O)COC(=O)C2CC2)cc1S(=O)(=O)N1CCCCC1 the results were ATXN viability inactive, TDP1 cell noCPT inactive, HepG2 viability inactive, ATXN2 expr inh inactive, TDP1 cell CPT inactive and TGFb SMAD3 inh inactive.
Cc1ccc(OCCOC(=O)c2c(-c3ccccc3)noc2C)cc1 was read as ATXN viability inactive, TDP1 cell noCPT inconclusive, HepG2 viability inactive, ATXN2 expr inh inactive, TDP1 cell CPT inconclusive and TGFb SMAD3 inh inactive.
`CC1Cc2cc(-c3csc(NC(=O)Cc4ccccc4)n3)ccc2N1S(C)(=O)=O` (stereo unspecified) gave ATXN viability inconclusive, TDP1 cell noCPT 10µM, HepG2 viability inactive, ATXN2 expr inh inconclusive, TDP1 cell CPT 16µM and TGFb SMAD3 inh inconclusive.
For CCC1(CC)NC(=O)N(CC(=O)OC(C)C(=O)Nc2ccc(Cl)cn2)C1=O (stereo unspecified) the results were ATXN viability inactive, TDP1 cell noCPT inactive, HepG2 viability inactive, ATXN2 expr inh inactive, TDP1 cell CPT inactive and TGFb SMAD3 inh inactive.
`COc1ccc(NC(=O)Cn2c(=O)n(Cc3ccc4c(c3)OCO4)c(=O)c3ccc(C(=O)NC4CCCCC4)cc32)cc1` gave ATXN viability inactive, TDP1 cell noCPT 7.31µM, HepG2 viability inactive, ATXN2 expr inh inactive, TDP1 cell CPT 8.2µM and TGFb SMAD3 inh inactive.
CN(C)S(=O)(=O)c1ccc(NC(=O)COc2cccc3c2OC(C)(C)C3)cc1 was read as ATXN viability inactive, TDP1 cell noCPT inconclusive, HepG2 viability inactive, ATXN2 expr inh inactive, TDP1 cell CPT 20.6µM and TGFb SMAD3 inh inactive.
For CCOc1ccc(/C=C/c2nc(C#N)c(Nc3ccc(OC)cc3)o2)cc1 the results were TDP1 cell noCPT 16µM, HepG2 viability inactive, TDP1 cell CPT 21µM and TGFb SMAD3 inh inactive.
Screening O=C(CSc1nccn(-c2ccc3c(c2)OCCO3)c1=O)Nc1ccccc1 returned ATXN viability inactive, TDP1 cell noCPT inconclusive, HepG2 viability inactive, ATXN2 expr inh inactive, TDP1 cell CPT inconclusive and TGFb SMAD3 inh inactive.
For CC(C)NC(=O)c1cc(-c2cccs2)nc2ccccc12 the results were ATXN viability inconclusive, TDP1 cell noCPT inactive, HepG2 viability inactive, TDP1 cell CPT inactive and TGFb SMAD3 inh inactive.
For CCN(CC)C(=O)c1ccc2sc([C@H]3C[C@H](O)[C@@H](CO)O3)nc2c1 the results were ATXN viability inactive, TDP1 cell noCPT inactive, HepG2 viability inactive, ATXN2 expr inh inactive, TDP1 cell CPT inactive and TGFb SMAD3 inh inactive.
`COc1ccc2nc3n(c(=O)c2c1)-c1cc2ccccc2cc1C(=O)NC3Cc1ccc(O)cc1` (stereo unspecified) gave ATXN viability inconclusive, TDP1 cell noCPT 18µM, HepG2 viability inactive, ATXN2 expr inh inconclusive, TDP1 cell CPT inconclusive and TGFb SMAD3 inh inconclusive.
Screening CC(C)c1ccc(/C=C/C(=O)Nn2cnnc2)cc1 returned TDP1 cell noCPT inactive and TDP1 cell CPT inactive.
O=C(/C=C/c1cccnc1)c1cccc(O)c1 was read as TDP1 cell noCPT 2.91µM, HepG2 viability inactive, ATXN2 expr inh inconclusive, TDP1 cell CPT 2.91µM and TGFb SMAD3 inh inconclusive.
`CN(Cc1ccccc1)S(=O)(=O)c1ccc(NC(=O)c2cc(=O)c3ccccc3o2)cc1` gave ATXN viability inconclusive, TDP1 cell noCPT 16.4µM, HepG2 viability inactive, ATXN2 expr inh inactive, TDP1 cell CPT 13µM and TGFb SMAD3 inh inactive.
Cc1ccccc1Nc1c(-c2ccccc2)nc2cccc(C)n12 was read as ATXN viability inactive, TDP1 cell noCPT 3.2µM, HepG2 viability inactive, ATXN2 expr inh inactive, TDP1 cell CPT inconclusive and TGFb SMAD3 inh inactive.
`CCc1cc2c(=O)c(-c3nc4ccccc4n3C)coc2c(CN2CCCCC2)c1O` gave ATXN viability inactive, TDP1 cell noCPT inconclusive, HepG2 viability inactive, ATXN2 expr inh inactive, TDP1 cell CPT inconclusive and TGFb SMAD3 inh inactive.
For COc1ccc(-c2noc(CCC(=O)NCC3CCN(Cc4cccc(C)c4)CC3)n2)cc1 the results were ATXN viability inconclusive, TDP1 cell noCPT 23.1µM, HepG2 viability inactive, ATXN2 expr inh inactive, TDP1 cell CPT inconclusive and TGFb SMAD3 inh inactive.
Screening O=C(NCc1ccco1)c1cc2nc(-c3ccc4c(c3)OCO4)cc(C(F)(F)F)n2n1 returned ATXN viability inactive, TDP1 cell noCPT 18.4µM, HepG2 viability inactive, ATXN2 expr inh inactive, TDP1 cell CPT inconclusive and TGFb SMAD3 inh inactive.
For CN(C)CCCNc1c2c(nc3ccccc13)CCC2 the results were ATXN viability inconclusive, TDP1 cell noCPT 14.6µM, HepG2 viability inactive, TDP1 cell CPT inconclusive and TGFb SMAD3 inh inconclusive.
COC(=O)CSc1nc(C)cc(N2CCOCC2)n1 was read as ATXN viability inactive, TDP1 cell noCPT inactive, HepG2 viability inactive, ATXN2 expr inh inactive, TDP1 cell CPT inactive and TGFb SMAD3 inh inactive.

High-throughput results deposited in PubChem BioAssay by National Center for Advancing Translational Sciences (NCATS).
